The source made the active and inactive calls. The rule behind the calls is not given here.
test: mtPTP inhibition measured by calcium retention, dose response, biochemical, dry powder samples, uHTS hits, isolated mitochondria (AID 720728); settings: calcium retention capacity

CRC/CRC0 ratio at 50 uM (fold over control, higher = inhibition), active:
CN1CCC[C@@H]1CCO[C@](C)(c1ccccc1)c1ccc(Cl)cc1 1.81 fold
O=C(CC1NCCc2ccccc21)Nc1ccc(Cl)cc1 (stereo unspecified) 1.65 fold
COc1ccc(-n2cc(CNC3CCN(C)CC3)c(-c3cccc(F)c3)n2)cc1 1.5 fold
Cc1cc(C)c2nc(N(CCCN(C)C)C(=O)C3=COCCO3)sc2c1 1.4 fold
CC1CCCN(CCC(=O)c2ccc(Br)cc2)C1 (stereo unspecified) 2.73 fold
CCOC(=O)N1CCN(S(=O)(=O)c2ccc(C(=O)N(CCCN(C)C)c3nc4c(C)c(C)ccc4s3)cc2)CC1 1.51 fold
N#Cc1c(NCCN)nc(-c2ccco2)c2c1CCCC2 1.81 fold
COc1ccc(Cl)cc1C(=O)Nc1ccc(CN2CCCCC2)cc1 2.57 fold
CNCCCC12CCC(c3ccccc31)c1ccccc12 1.82 fold
C=CCNCCOCCOc1ccc(Cl)cc1C(C)(C)C 1.81 fold
CC(C)(C)c1ccccc1OCCCCCNCCO 1.82 fold
COc1cc(CNCCO)cc(Cl)c1OCc1ccccc1Cl 1.81 fold
CN(C)CCCN1c2ccccc2Sc2ccc(Cl)cc21 1.97 fold
COCCCNCCCOc1ccc(Cl)cc1C(C)(C)C 2.13 fold
COc1cc(NC(=O)c2cc(-c3cccc(O)c3)on2)cc(OC)c1OC 1.93 fold
CCN(CC)CCCN=Cc1c(O)n(Cc2ccccc2)c(=O)c2ccccc12 1.3 fold
N=c1sccn1CC(=O)Nc1cccc(Oc2ccccc2)c1 1.91 fold
CCN(CC)c1ccc(NC(=O)c2cc(Cl)ccc2OC)cc1 0.622 fold
C=CCNCCCOc1ccc(C)cc1Br 1.53 fold
COc1ccc(C)c2sc(N(CCCN(C)C)C(=O)CS(=O)(=O)c3ccc(F)cc3)nc12 1.4 fold
Cc1cc(C)c2nc(N(CCCN(C)C)C(=O)c3ccc(S(=O)(=O)N4CCCCCC4)cc3)sc2c1 1.57 fold
Cc1ccc2nc(N(CCN(C)C)C(=O)/C=C/c3cccs3)sc2c1 1.28 fold
C=CCNCCOc1ccc(C(C)(C)c2ccccc2)cc1 1.95 fold
CNCCC=C1c2ccccc2CCc2ccccc21 1.66 fold
Cc1ccc2nc(N(CCCN(C)C)C(=O)CCc3ccccc3)sc2c1 1.61 fold
COC(=O)c1c(NC(=O)C2CCCCC2)sc2c1CC(C)(C)NC2(C)C 2.05 fold

From PubChem BioAssay AID720728 (Molecular Libraries Program, Specialized Chemistry Center, …, 2013)
